Assay results published in the supplement of paper PMC3334620.
Whole data set: some 33,000 sequences, median “E-score (-0.5 to 0.5)” near -0.0059, cut for the highest 2% near 0.26. What follows is part of a selection rich in the highest values, with near analogues and random picks from the rest.

These sequences were tested against T1, Cin5 (UniProt P40917) (assay: PBM E-score (8-mer binding enrichment) (E-score (-0.5 to 0.5)); higher = stronger / more preferred TF binding). Conditions: protein concentration: 100 nM; construct: GST-full length.
T1 sequence: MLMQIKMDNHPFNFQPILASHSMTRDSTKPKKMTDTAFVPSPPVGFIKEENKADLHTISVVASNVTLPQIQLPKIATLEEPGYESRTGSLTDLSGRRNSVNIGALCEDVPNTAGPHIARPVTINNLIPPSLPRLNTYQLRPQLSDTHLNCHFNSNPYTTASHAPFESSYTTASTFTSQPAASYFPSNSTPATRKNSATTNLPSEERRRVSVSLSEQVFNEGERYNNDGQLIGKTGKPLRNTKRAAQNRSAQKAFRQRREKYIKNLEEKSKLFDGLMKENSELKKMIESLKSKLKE
Experimental: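 Universal 'all 10-mer' protein binding microarrays (Agilent AMADID 015681) probed with GST-tagged S. cerevisiae TFs (full-length or DBD) made by in vitro transcription/translation (PURExpress), about 100-200 nM. Bound TF was detected with fluorescent anti-GST. Each ungapped 8-mer (which stands for itself and its reverse complement) is scored by the PBM enrichment score (E-score), a modified Wilcoxon-Mann-Whitney statistic from -0.5 to +0.5, computed with the Universal PBM Analysis Suite. Scale: above 0.35 generally sequence-specific binding.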

Sequence | PBM E-score
AAACCGCA | -0.142
CACGATAG | 0.139
GAAACTAA | 0.0253
CTAGCTTA | 0.256
CTATATAA | 0.0999
GTGATGTA | 0.172
CAAGCCTA | -0.16
CTACTACA | 0.173
GGTAATAC | 0.168
ATATACTA | 0.318
AAGGCTGG | -0.277
CACGTTGA | -0.095
ATTGGCGG | -0.0494
ACAGACAG | 0.195
ATTGATTG | 0.186
GTGGGGTA | 0.181
CGCCAAGC | -0.235
CTTAAACC | -0.192
CAACGGAA | 0.103
GACTCGTA | -0.2
AGACAGAT | 0.277
AATAATTA | 0.35
GGGAAATA | 0.0795
GTATTAGA | 0.234
ATCATAAA | 0.131

Sequence | PBM E-score
ATGTGATA | 0.266
AAAGCGCA | -0.0252
ATAGCTAA | 0.0506
CTGTCATA | 0.0932
GGGAATCA | -0.0779
ATTACTAA | 0.334
ATTGATTC | 0.128
ACCTATTA | 0.267
ACTAATCC | 0.125
GGTTACGA | 0.0792
TGTATTAA | 0.202
AGTATTTA | 0.0905
GCGAGACC | -0.127
GTGTGTCA | 0.0629
CAGTCCGA | -0.0341
CTTATGTA | 0.361
ACCGCCAA | -0.0388
GGTATTAA | 0.064
AGCTGATA | 0.0998
ATATCGAT | 0.265
ATAGCTTA | 0.154
CAAGCGCC | -0.291
CTTCAAAA | 0.0157
CCGGGGCC | -0.242
ATTGTTAC | 0.276

Sequence | PBM E-score
GGCCATAA | 0.0497
GGACCAAC | -0.134
CACTGTTC | -0.108
GGATATGA | 0.0996
ACATCATC | 0.344
AGGCTTAC | 0.258
ACTGTTGA | -0.0374
ATTAACTG | 0.237
ACTAATCT | 0.128
GATATACA | 0.138
CGTGATGA | -0.0266
CTATCATA | 0.21
AAAGCAGA | 0.178
CAAATTAA | 0.191
GCTATGTA | -0.0403
AAGAAGTG | 0.015
AAAGCGTC | -0.113
ATGTAAGA | 0.274
AATCATTG | 0.207
CGGCCGTC | -0.125
ATTATTAG | 0.0574
CAGCTTAA | 0.0109
GGCCTGGA | -0.317
AATAGTAA | 0.27
AGACAATC | 0.112

Sequence | PBM E-score
GTAAGTAA | 0.24
AGTATAAT | 0.301
CTCGCTGA | -0.0383
GATATATC | 0.1
AAAAATTA | 0.227
AAGAAAAT | 0.159
CTATTAAC | 0.115
AGATACAT | 0.171
ACCCCTCT | -0.17
TAATATTA | 0.368
ACCAAACG | -0.038
AGCTGAAG | 0.0392
GATGAGTA | 0.152
AAGGAAAT | 0.0752
CAGGAGGA | -0.315
AACTAATA | 0.378
CTTAGATC | -0.0574
ACAGCTTA | 0.195
GAAGATTC | 0.0827
CTTAACAC | 0.152
CATTTCGC | 0.111
ATTATAAA | 0.195
AACCAATA | 0.214
TCCAGGAA | -0.0393
ACGCAGCC | -0.0404

Sequence | PBM E-score
CAAGCTGA | 0.233
AATGTAAT | 0.301
AGCTGTTC | -0.0725
CAAATATA | 0.166
ACAAATTA | 0.269
ACCTACTC | 0.0706
CAAATATC | 0.282
GGAATCAA | 0.0945
AAAACGGA | 0.0411
TATCTCCA | 0.112
ACGAAGAA | 0.284
AATGTTGA | -0.014
CATATAGG | 0.0225
TGATGTAA | 0.329
CGGTTTGA | -0.0691
AATTGGGG | 0.0653
ACAATAAA | 0.162
AAATGTAC | 0.19
CGTGCTTA | 0.273
GTATGAGA | 0.144
AGATTACC | 0.14
ATTTCGAA | 0.188
TACCTTCA | -0.0369
CAAAAATA | 0.277
AATTATGA | 0.257

Sequence | PBM E-score
ATACTAAC | 0.166
GGTGGGAC | -0.313
AATTGGGT | 0.319
TACATACA | 0.238
AAAAATTG | -0.0306
CCATTATC | 0.0699
GAACGTTA | -0.104
CAACATAA | 0.286
CGGAGTGA | 0.0979
GTATCATA | 0.274
TACTTGCA | 0.141
CAGGGCGC | -0.0291
CTCACATA | 0.164
TTACTAAA | 0.266
TAACCAAA | 0.175
GTAACGTA | 0.129
AAGATTAC | 0.255
GATAAGCC | 0.0299
CTGCATTA | -0.154
CTATAAAC | -0.00307
CGTATTTA | 0.308
GGGCAGGA | -0.00266
AAGGATAG | 0.0333
CAGTAATC | 0.15
TATATACA | 0.187

Sequence | PBM E-score
TAATAACA | 0.146
AATCGAGA | 0.171
ATTACACG | 0.0848
GCCTGATA | -0.0274
CATCCACG | 0.0707
AACACTCA | 0.182
AGGCTGAC | 0.0576
CAACGTAA | 0.204
GAGTATCA | -0.0396
AACCCGAT | 0.258
GATGACAA | 0.27
AGCGAGCC | -0.0601
CTTGTTAA | -0.0283
GAGTCGAC | 0.063
CATAATTC | 0.138
AGGGGGGC | -0.479
AGGATTAT | -0.0477
CGGTAACG | -0.0557
GATGGTAA | -0.0229
CGTCCTCC | -0.139
CAATCTCG | 0.0199
ATATACAA | 0.266
AAAAGTTT | 0.00197
